# Measured values taken from PubChem BioAssay (NCATS).
# Values joined by “and” are separate entries in the source; they are usually repeats but may differ in a detail not shown here. Equal entries are not always repeated. Values without a mark were called inactive. Inconclusive results are not listed. Entries that show only a call come without a potency. Active and inactive are the calls of the source. Unless noted, calls come from the whole dose curve; as a rule, active = well fitted curve in the direction sought with a large enough effect; inconclusive = small, poorly fitted or top-dose-only effect, or another doubt; inactive = no such curve, though single readings can be large; an effect the other way counts as inactive or inconclusive.
# Experiments:
# [1] = biological target: Estrogen receptor (Homo sapiens) (UniProt P03372); experiment: qHTS assay for small molecule agonists of estrogen receptor alpha signaling (AID 588514; calls by dose curve; note: nearly all actives have a fitted effect of over 70% in size); conditions: ER-alpha-UAS-bla HEK293, beta-lactamase ratio, 18 h, percent of full estradiol response, vehicle zero; series mostly up to 76.8 µM
# Sequence of Estrogen receptor (Homo sapiens) (P03372 whole entry, looked up): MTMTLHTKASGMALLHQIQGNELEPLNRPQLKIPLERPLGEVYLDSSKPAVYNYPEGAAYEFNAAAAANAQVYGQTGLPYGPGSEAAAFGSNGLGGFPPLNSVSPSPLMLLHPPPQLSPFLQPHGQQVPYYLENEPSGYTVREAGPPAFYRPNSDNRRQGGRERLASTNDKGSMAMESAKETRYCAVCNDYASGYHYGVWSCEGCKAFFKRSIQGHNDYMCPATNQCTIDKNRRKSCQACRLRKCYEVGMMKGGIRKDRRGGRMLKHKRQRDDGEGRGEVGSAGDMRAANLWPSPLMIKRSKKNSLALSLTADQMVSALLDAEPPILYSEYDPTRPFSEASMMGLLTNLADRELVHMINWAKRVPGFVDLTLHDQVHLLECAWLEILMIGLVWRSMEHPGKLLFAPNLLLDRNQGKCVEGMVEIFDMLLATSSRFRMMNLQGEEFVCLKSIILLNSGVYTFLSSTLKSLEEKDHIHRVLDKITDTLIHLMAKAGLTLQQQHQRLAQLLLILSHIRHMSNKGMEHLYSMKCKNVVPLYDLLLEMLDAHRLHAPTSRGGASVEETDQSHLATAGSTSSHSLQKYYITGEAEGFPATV
# Method in brief: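 Cells were plated at 5000/well, incubated 4 hrs at 37 C, dosed with compound titration series, incubated 18 hrs at 37 C, loaded with CCF4 dye for 2 hrs at RT, then fluorescence was read.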
# [2] = biological target: Androgen receptor (Homo sapiens) (UniProt P10275); experiment: qHTS assay for small molecule agonists of androgen receptor signaling (AID 588515; active = well fitted curve in the direction sought with a large enough effect in the signal ratio, with a control signal flat; the % refers to the signal ratio); conditions: AR-UAS-bla HEK293, beta-lactamase ratio, agonist 16 h; hits give high values
# Sequence of Androgen receptor (Homo sapiens) (P10275 whole entry, looked up): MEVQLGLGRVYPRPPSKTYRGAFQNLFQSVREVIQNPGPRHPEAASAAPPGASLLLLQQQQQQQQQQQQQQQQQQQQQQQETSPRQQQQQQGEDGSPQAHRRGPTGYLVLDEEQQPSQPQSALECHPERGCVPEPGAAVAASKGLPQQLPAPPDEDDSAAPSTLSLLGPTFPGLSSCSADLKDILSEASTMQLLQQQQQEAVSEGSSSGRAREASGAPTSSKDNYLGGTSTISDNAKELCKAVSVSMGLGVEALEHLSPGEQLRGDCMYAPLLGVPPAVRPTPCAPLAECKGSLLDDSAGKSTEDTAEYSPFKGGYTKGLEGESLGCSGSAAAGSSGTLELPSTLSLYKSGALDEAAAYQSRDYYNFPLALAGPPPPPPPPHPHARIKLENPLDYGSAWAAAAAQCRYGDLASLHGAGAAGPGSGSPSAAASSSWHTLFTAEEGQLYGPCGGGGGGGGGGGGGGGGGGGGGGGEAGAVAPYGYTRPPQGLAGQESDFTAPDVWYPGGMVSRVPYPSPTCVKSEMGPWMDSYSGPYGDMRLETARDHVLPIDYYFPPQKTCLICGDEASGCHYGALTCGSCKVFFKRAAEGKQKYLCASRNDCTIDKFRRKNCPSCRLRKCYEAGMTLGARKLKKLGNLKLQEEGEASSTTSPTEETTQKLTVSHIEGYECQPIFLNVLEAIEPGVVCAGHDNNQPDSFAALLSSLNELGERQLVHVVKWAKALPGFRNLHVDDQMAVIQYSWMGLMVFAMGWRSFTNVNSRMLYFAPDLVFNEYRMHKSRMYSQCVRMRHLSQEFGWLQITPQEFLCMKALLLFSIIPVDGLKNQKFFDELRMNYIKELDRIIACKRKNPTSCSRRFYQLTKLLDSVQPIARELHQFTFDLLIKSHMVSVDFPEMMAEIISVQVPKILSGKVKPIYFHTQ
# Method in brief: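 EC50 and efficacy came from Hill fits of titrations (up to 92 uM) normalized to 30 nM R1881 as 100% and DMSO as 0%. Compound exposure was 16 h at 37 C on AR-UAS-bla HEK293 cells, with a 405/460/530 nm CCF4 fluorescence read.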
# [3] = biological target: Androgen receptor (Homo sapiens) (UniProt P10275); experiment: qHTS assay for small molecule antagonists of androgen receptor signaling (AID 588516; active = well fitted curve in the direction sought with a large enough effect in the signal ratio, with a control signal flat, not every such curve was filed as active; the % refers to the signal ratio); conditions: AR-UAS-bla HEK293, beta-lactamase ratio, antagonist mode, 16 h; series mostly up to 76.8 µM
# Method in brief: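 Antagonist-mode qHTS: inhibition of R1881 (10 nM)-driven beta-lactamase expression in GripTite HEK 293 cells is measured after 16 h; values are Hill-derived IC50s normalized between R1881 and DMSO wells.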
# [4] = qHTS assay to identify small molecules that stimulate interleukin-8 (IL-8) secretion (AID 651758; active = well fitted activation curve with a large enough effect in the signal ratio; the % refers to the signal ratio); conditions: HTRF ratio (665/615); series mostly up to 92.2 µM
# Method in brief: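 THP-1, 2000 cells/well; cpd 16 h, 37 C; add cryptate + XL665 anti-IL-8 Abs; RT 1-3 h; TR-FRET read.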
# [5] = biological target: Cytochrome P450 2C9 (Homo sapiens) (UniProt P11712); experiment: qHTS for inhibitors of CYP2C9 against the NCATS DSHEA and TCM libraries (AID 1919973); conditions: recombinant CYP2C9 enzyme activity, luminescence; series mostly up to 58.3 µM;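 note: luminogenic pro-luciferin CYP2C9 substrate turned into luciferin with NADPH regeneration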
# Sequence of Cytochrome P450 2C9 (Homo sapiens) (P11712 whole entry, looked up, canonical isoform): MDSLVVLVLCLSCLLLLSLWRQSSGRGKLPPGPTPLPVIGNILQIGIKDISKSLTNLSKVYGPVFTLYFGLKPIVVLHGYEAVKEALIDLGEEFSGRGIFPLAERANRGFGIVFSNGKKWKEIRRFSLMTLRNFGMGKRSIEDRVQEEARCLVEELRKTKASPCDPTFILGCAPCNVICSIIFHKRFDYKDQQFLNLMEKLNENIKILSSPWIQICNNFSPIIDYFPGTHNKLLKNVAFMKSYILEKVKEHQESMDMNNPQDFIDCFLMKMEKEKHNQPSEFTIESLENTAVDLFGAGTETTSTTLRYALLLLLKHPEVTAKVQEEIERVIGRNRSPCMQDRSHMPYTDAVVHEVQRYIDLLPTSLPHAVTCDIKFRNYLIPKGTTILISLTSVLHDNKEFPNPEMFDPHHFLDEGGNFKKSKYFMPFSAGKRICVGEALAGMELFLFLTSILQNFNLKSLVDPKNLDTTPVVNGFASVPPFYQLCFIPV
# Method in brief: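 Read-out is luminescence after P450-Glo detection (30 min, RT). Before that: 15 min compound–enzyme preincubation, then 30-45 min reaction with 1x NADPH regeneration solution, substrate concentration isoform-specific.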
# [6] = qHTS assay for small molecule activators of the p53 signaling pathway (AID 651743; active = well fitted activation curve with a large enough effect in the signal ratio, not every such curve was filed as active; the % refers to the signal ratio); conditions: HCT-116 p53RE-bla, beta-lactamase FRET ratio, 16 h; hits give high values
# Method in brief: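 Cell-based beta-lactamase reporter (p53 response elements, HCT-116 background). After a 5-hour preincubation, cells received compound for 16 hours at 37 C; substrate development ran 2 hours at room temperature.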
# [7] = biological target: Guanine nucleotide-binding protein G(i) subunit alpha-1 (Homo sapiens) (UniProt P63096); experiment: qHTS Assay for Inhibitors of RGS12 GoLoco Motif Activity (Green Fluorophore) (AID 879); conditions: Galphai1/FITC-RGS12 GoLoco peptide, fluorescence polarization; series mostly up to 57.1 µM;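 note: negative values mean loss of peptide binding seen as reduced polarization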
# Sequence of Guanine nucleotide-binding protein G(i) subunit alpha-1 (Homo sapiens) (P63096 whole entry, looked up): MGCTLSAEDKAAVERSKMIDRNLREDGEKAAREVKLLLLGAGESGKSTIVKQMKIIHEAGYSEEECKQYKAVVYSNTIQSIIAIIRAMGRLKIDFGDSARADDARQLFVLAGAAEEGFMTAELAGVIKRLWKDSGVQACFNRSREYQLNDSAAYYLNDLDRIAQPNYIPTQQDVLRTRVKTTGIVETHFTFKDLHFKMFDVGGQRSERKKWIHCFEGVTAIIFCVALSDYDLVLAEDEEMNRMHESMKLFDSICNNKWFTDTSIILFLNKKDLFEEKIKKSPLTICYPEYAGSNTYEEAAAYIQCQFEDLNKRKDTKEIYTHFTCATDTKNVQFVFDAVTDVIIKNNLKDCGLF
# Method in brief: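 Fluorescence polarization assay: 50 nM Gαi1 with 10 nM FITC-labeled RGS12 GoLoco peptide in 10 mM Tris pH 7.5, 150 mM NaCl, 0.1 mM GDP, 0.05% NP40, 10 min at room temperature with compound.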
# [8] = qHTS Assay for Identification of Small Molecule Antagonists for NFkB Signaling Pathway (AID 895; active = well fitted inhibition curve with a large enough effect in the signal ratio, with a control signal flat, not every such curve was filed as active; the % refers to the signal ratio); conditions: NFkB beta-lactamase reporter cells, FRET ratio 460/530, stimulated with 10 pM TNF alpha; series mostly up to 38.3 µM
# Method in brief: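 NFkB-bla ME-180 cervical carcinoma cells with beta-lactamase reporter under NFkB response element; compounds added, then TNF alpha at 10 pM final (EC50), 5 h at 37 C. LiveBLAzer substrate 2 h, room temperature; emission 460/530 nm at 405 nm excitation.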
# [9] = qHTS Assay for Identification of Small Molecule Agonists for Thrombopoietin (TPO) Signaling Pathway (AID 917); conditions: TPO signaling pathway reporter cells, agonist qHTS, stimulated with TPO at its EC50; series mostly up to 38.5 µM
# Method in brief: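 We measured Glycoprotein IIb promoter–luciferase output in IL-3-starved Ba/F3 murine cells expressing the human TPO receptor after 24 hrs at 37 C with compounds and 26 pM TPO.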
# [10] = biological target: Pyruvate kinase (Leishmania mexicana) (UniProt Q27686); experiment: qHTS Validation Assay for Inhibitors of Leishmania Mexicana Pyruvate Kinase (AID 945); conditions: purified L. mexicana pyruvate kinase, enzyme activity, E451W mutant enzyme; series mostly up to 57.5 µM
# Sequence of Pyruvate kinase (Leishmania mexicana) (Q27686 2-499 E452W): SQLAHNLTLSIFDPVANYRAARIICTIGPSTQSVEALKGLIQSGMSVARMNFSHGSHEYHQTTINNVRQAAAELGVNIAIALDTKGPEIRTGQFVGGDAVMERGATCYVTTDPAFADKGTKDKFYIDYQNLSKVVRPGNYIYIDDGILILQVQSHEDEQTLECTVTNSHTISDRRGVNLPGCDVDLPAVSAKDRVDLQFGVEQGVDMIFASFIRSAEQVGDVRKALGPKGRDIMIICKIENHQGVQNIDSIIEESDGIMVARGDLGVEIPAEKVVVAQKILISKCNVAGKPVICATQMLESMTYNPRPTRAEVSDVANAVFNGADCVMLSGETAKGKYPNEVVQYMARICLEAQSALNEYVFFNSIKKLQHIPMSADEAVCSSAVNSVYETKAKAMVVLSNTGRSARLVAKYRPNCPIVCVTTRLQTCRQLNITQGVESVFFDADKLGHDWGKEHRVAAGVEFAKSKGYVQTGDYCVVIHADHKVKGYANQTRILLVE
# Method in brief: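 Purified LmPYK (E451W mutant, 0.2 nM) was incubated 1 h at room temperature with 0.5 mM PEP and 0.1 mM ADP in 50 mM imidazole pH 7.2, 50 mM KCl, 7 mM MgCl2; ATP formed was read by PKLight luminescence, normalized to DMSO wells.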
# [11] = biological target: Pyruvate kinase PKM (Homo sapiens) (UniProt P14618); experiment: qHTS Assay for Activators of Human Muscle Pyruvate Kinase (AID 954; active = well fitted curve in the direction sought with a large enough effect, not every such curve was filed as active); conditions: purified human muscle pyruvate kinase, luciferase-coupled luminescence, 1 h; series mostly up to 57.5 µM
# Sequence of Pyruvate kinase PKM (Homo sapiens) (P14618 whole entry, looked up): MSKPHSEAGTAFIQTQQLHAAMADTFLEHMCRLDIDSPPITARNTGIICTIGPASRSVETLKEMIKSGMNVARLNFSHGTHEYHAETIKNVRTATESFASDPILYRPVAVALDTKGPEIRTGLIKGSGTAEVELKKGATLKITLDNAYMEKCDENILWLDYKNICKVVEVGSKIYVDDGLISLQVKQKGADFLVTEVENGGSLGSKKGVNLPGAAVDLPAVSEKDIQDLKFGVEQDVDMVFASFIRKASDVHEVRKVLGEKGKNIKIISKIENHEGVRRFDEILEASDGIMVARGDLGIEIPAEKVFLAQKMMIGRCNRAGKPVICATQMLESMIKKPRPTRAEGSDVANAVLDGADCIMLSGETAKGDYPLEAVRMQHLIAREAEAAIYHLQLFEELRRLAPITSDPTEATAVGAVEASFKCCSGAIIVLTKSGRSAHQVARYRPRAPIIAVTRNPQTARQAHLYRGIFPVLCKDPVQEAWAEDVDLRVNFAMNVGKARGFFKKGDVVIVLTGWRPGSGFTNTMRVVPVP
# Method in brief: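 Human PKM2 activity is measured as ATP generation, detected by luciferase-coupled luminescence. The enzyme (0.1 nM) acts on 0.5 mM PEP and 0.1 mM ADP for 1 h at ambient temperature; data are normalized to uninhibited and full-inhibition wells.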
smiles,measurement,setting,value
COS(C)(=O)=O,outcome,[1],inactive
C=C(C)[C@H]1CC=C(C)C(=O)C1,activation,[2],12.8% and -1.39%
same,outcome,[3],inactive
same,outcome,[4],inactive
same,Potency,[5],inactive
CC1=CC(=O)CC(C)(C)C1(O)/C=C/C(C)=C\C(=O)O (stereo unspecified),activation,[6],-1.58%
CN1[C@@H]2CC[C@H]1CC(OC(=O)[C@@H](O)c1ccccc1)C2 (stereo partly specified),Potency,[7],inactive
same,Potency,[8],inactive
same,outcome,[9],inactive
same,outcome,[10],inactive
same,outcome,[11],inactive
